In the library only some 2.4% were active in any assay of this set; here they are far more common.
POLB inh – qHTS Assay for Inhibitors of DNA Polymerase Beta; P06746; Pol beta primer extension/strand displacement, fluorescence kinetic; Potency, µM (titrated, usually from 114 µM), actives largely listed as inhibitors; 340,000 compounds, 1.3% hits; AID 485314, 2010
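Values derive from four-parameter Hill fits of normalized kinetic data: reads at 0 and 10 min following addition of 50 nM substrate to 10 nM Pol beta preincubated 15 min with compound.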
POLI inh – qHTS for Inhibitors of Polymerase Iota | Pol iota fluorescent replication assay, 10 min | Potency, µM (series often up to 115 µM), hits mostly inhibitors | 390,000 compounds, 1% hits | AID 588590, 2011
Target sequence (Q9UNA4 whole entry, looked up): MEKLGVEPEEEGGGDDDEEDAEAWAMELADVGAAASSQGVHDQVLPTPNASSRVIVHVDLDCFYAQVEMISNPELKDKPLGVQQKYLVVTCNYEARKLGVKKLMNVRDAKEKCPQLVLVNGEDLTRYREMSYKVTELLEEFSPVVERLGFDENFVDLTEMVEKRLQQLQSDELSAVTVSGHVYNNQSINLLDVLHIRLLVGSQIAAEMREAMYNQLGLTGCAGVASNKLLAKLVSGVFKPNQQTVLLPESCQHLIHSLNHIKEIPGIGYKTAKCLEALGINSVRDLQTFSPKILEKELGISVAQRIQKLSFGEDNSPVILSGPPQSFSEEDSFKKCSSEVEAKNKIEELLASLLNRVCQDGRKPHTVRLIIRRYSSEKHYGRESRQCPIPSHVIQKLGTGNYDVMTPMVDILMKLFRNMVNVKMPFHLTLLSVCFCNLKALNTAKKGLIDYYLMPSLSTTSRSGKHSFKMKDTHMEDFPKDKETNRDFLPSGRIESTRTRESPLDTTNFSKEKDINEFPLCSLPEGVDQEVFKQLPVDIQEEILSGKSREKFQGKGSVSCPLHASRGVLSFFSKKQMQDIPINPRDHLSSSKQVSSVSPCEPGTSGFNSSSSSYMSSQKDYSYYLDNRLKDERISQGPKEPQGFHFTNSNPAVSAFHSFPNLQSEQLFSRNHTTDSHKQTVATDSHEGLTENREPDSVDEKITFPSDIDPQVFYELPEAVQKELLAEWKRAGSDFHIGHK
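Pol iota at 10 nM preincubated 15 min with compounds at room temperature; reaction started with fluorescent substrate, 50 nM final. Fluorescence read kinetically at 0 and 10 min; buffer-only wells as negative control.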
POLH inh – qHTS for Inhibitors of Polymerase Eta; 390,000 compounds, 1.2% hits; AID 588591, 2011; DNA polymerase eta (Homo sapiens), Q9Y253; recombinant Pol eta, fluorescent DNA replication assay; Potency, µM (series often up to 114 µM), most hits filed as inhibitors
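Pol eta at 10 nM preincubated with compounds 15 min at room temperature; reaction started with fluorescent substrate (50 nM final) and read kinetically at 0 and 10 min.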
FEN1 inhibitor – qHTS Assay for the Inhibitors of Human Flap endonuclease 1 (FEN1); 390,000 compounds, 0.35% hits; Potency, µM (titrated, usually from 114 µM), most hits filed as inhibitors; P39748; Recombinant FEN1 flap cleavage, fluorescence, 15 min; also: nearly all actives have a fitted effect of over 65% in size
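Reaction started by adding substrate (50 nM final) to 10 nM enzyme after 15 min room-temperature compound preincubation. Reads at 0 and 15 min, with data normalized and fitted to a four-parameter Hill equation.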
Pol kappa inh – qHTS for Inhibitors of Polymerase Kappa | 400,000 compounds, 0.53% hits | Potency, µM (doses to about 107 µM), hits mostly inhibitors | AID 588579, 2011 | DNA polymerase kappa (Homo sapiens), Q9UBT6 | purified Pol kappa, fluorescent DNA synthesis assay, 10 min
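10 nM Pol kappa preincubated 15 min at room temperature with compounds, then reaction started with substrate at 50 nM final. Fluorescence read kinetically at 0 and 10 min; buffer-only wells served as negative control.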
WRN helicase inh – qHTS for Inhibitors of WRN Helicase | Bifunctional 3'-5' exonuclease/ATP-dependent helicase WRN (Homo sapiens), Q14191 | WRN helicase unwinding, fluorescent forked duplex, kinetic | Potency, µM (top dose mostly 114 µM), most hits filed as inhibitors | 360,000 compounds, 0.46% hits; also: nearly all actives have a fitted effect of over 55% in size
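WRN at 20 nM final preincubated with compound 15 min at room temperature; reaction started with 100 nM fluorophore/quencher forked duplex oligonucleotide and 2 mM ATP final. Unwinding followed kinetically by red fluorescence (ex 525, em 598 nm).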
Each line names hits and unclear results; the compound was inactive in the other large screens; ! = not confirmed by another sample. Calls follow the shape of the dose curve; as a rule, active = well fitted curve in the direction sought with a large enough effect; inconclusive = small, poorly fitted or top-dose-only effect, or another doubt; inactive = no such curve, though single readings can be large; an effect the other way counts as inactive or inconclusive.

Cc1ccc(NC(=O)c2cc(S(=O)(=O)N3CCc4ccccc43)cn2C)c(Cl)c1	none (no result: WRN helicase inh)
COC(=O)c1cc(C(=O)OC)cc(-n2c(C)cc(C=O)c2C)c1	none
O=C(COc1c(Br)cc(Br)c2cccnc12)Nc1ccccc1F	POLB inh 4.5µM, POLH inh inconclusive
COc1ccc(CCNC(=O)C(=O)NCC(c2cccs2)S(=O)(=O)c2cccs2)cc1 (stereo not given)	none (no result: WRN helicase inh)
COc1cccc(C2c3[nH]c4ccccc4c3C[C@H]3C(=O)N(C4CC4)CC(=O)N23)c1 (stereo not given in full)	POLI inh 32µM, POLH inh inconclusive
CCCCN(CC)c1nc(C)nc2c1c(C)c(C)n2-c1c(C)cc(C)cc1C	none (no result: POLB inh, POLI inh, POLH inh, FEN1 inhibitor, WRN helicase inh)
CCCSc1nc2sc3c(c2c(=O)[nH]1)CC(C)CC3 (stereo not given)	none
CC1=NN(c2ccccc2C)C(=O)C1	POLI inh 3.2µM (no result: POLB inh)
CCCCOc1ccc(C(=O)NCC2(N3CCN(C)CC3)CCCCC2)cc1	none (no result: WRN helicase inh)
COc1ccc(-c2nc3ccccc3n3c(-c4ccccc4)c4c(=O)n(C)c(=O)n(C)c4c23)cc1OC	none (no result: WRN helicase inh)
CN(C)CC(C(=O)c1ccccc1)c1ccccc1 (stereo not given)	POLI inh 31.6µM, WRN helicase inh inconclusive
COc1ccc(NS(=O)(=O)c2cccc(C(=O)NN=Cc3cc(Br)c(O)c(Br)c3)c2)cc1	POLI inh 15.8µM, POLH inh 44.7µM, FEN1 inhibitor inconclusive, Pol kappa inh inconclusive, WRN helicase inh inconclusive (no result: POLB inh)
O=C1c2ccccc2C(=O)N1CCSc1ncn[nH]1	none
Nc1cc([N+](=O)[O-])ccc1N1C(=O)CCCC1=O	POLB inh 40µM, POLI inh inconclusive
Oc1nc(Nc2ccc(F)cc2)sc1/C=C1\C=Nc2ccccc21	none
COc1ccc(NC(=O)Cc2ccc(Cl)c(Cl)c2)cn1	none
O=S(=O)(NCC(O)COCc1ccco1)c1cccs1 (stereo not given)	POLB inh 22µM, POLI inh 22µM, POLH inh 20µM, Pol kappa inh 35µM, WRN helicase inh inconclusive
O=C(Nc1ccc(S(=O)(=O)Nc2nccs2)cc1)c1cc(-c2ccccc2Cl)nc2ccccc12	POLB inh inconclusive, POLI inh inconclusive, POLH inh 28.2µM, WRN helicase inh inconclusive
c1coc(CNc2nc[n+]3c4c2ncn4CC3)c1	none (no result: POLB inh, POLH inh, WRN helicase inh)
COc1ccc(-c2nc3cnc(N4CCNCC4)nc3n(CCC#N)c2=O)cc1	none (no result: POLB inh, POLI inh, POLH inh, FEN1 inhibitor, WRN helicase inh)
O=C(Cn1cc(COc2ccc(Br)cc2[N+](=O)[O-])nn1)c1ccc(O)cc1	POLI inh 4.5µM (no result: POLB inh)
Cc1c(C(=O)OCC2CCCO2)[nH]c2c1C(=O)CC(c1ccco1)C2 (stereo not given)	POLB inh 10µM, POLI inh inconclusive, POLH inh 3.16µM, FEN1 inhibitor inconclusive, Pol kappa inh 28.2µM, WRN helicase inh 39.8µM
CN(C)c1ccc(C=Nc2ccc(/C=C3\C=Cc4ccccc43)cc2)cc1	none (no result: POLB inh, POLH inh, WRN helicase inh)
COc1ccc(S(=O)(=O)NC(C)C(=O)NCc2ccncc2)cc1OC (stereo not given)	POLI inh 89.1µM
O=C1C=CC(=O)N1c1ccc(OC(F)F)cc1	WRN helicase inh 32µM
Cc1ccc(C)c(NC(=O)NNC(=O)c2cc3ccccc3cc2O)c1	POLB inh 35µM, POLI inh 35µM, POLH inh inconclusive, Pol kappa inh inconclusive
Oc1cc(O)c2c(c1)O[C@H](c1ccc(O)c(O)c1)[C@@H](O)C2	POLB inh 13µM, POLI inh inconclusive, POLH inh 28µM!, Pol kappa inh inconclusive (no result: WRN helicase inh)
CC1(NC(=O)CC[N+](C)(C)CCO)CS(=O)(=O)CC1S(=O)(=O)[O-] (stereo not given)	POLB inh 2µM (no result: POLI inh, POLH inh, FEN1 inhibitor, Pol kappa inh, WRN helicase inh)
COc1ccccc1NC(=O)N1c2ccccc2Sc2ccccc21	none (no result: WRN helicase inh)
Oc1ccc(Cl)cc1N=Nc1ccccc1	none
c1ccc(-c2ccccc2OCCOCCN2CCOCC2)cc1	POLB inh 50.1µM
Cc1ccc(S(=O)(=O)N2CCN(c3nc(-c4cncs4)nc4ccccc34)CC2)cc1	none (no result: POLB inh, POLH inh, WRN helicase inh)
Cc1ccc(C2=NN(CC(=O)NCCCN(CC(C)C)CC(C)C)C(=O)CC2)cc1	none (no result: WRN helicase inh)
O=C(N/N=C/C=C/c1ccc([N+](=O)[O-])cc1)c1cccs1	POLB inh 7.1µM, POLI inh inconclusive, POLH inh inconclusive, WRN helicase inh inconclusive
N#Cc1ccccc1S(=O)(=O)N1CCN(C(=O)C2COc3ccccc3O2)CC1 (stereo not given)	POLI inh 79.4µM, POLH inh inconclusive, WRN helicase inh inconclusive (no result: POLB inh)
CCCCn1c2ccccc2c2nnc(SCC(=O)Nc3ccc(NC(C)=O)cc3)nc21	POLB inh 14µM, FEN1 inhibitor inconclusive (no result: WRN helicase inh)
CCOC(=O)C(C)N1C(=O)S/C(=C/c2cc(C)n(-c3ccccn3)c2C)C1=O (stereo not given)	Pol kappa inh 89µM
O=c1c2ccccc2sn1-c1cc(S(=O)(=O)N2CCOCC2)ccc1N1CCOCC1	FEN1 inhibitor 32µM!, WRN helicase inh inconclusive
Cc1cccc(N2CCN(C(=O)NCc3noc4ccccc34)CC2)c1C	POLB inh inconclusive, FEN1 inhibitor 89.1µM (no result: WRN helicase inh)
Cc1ccc(-c2cc(C(=O)Nc3nccs3)c3ccccc3n2)o1	POLB inh 25.1µM, POLI inh inconclusive, POLH inh inconclusive
O=c1c2ncn([C@@H]3O[C@@H]4COP(=O)(O)O[C@H]4[C@H]3O)c2nc2[nH]c(-c3ccccc3)cn12	none (no result: POLB inh, POLI inh, POLH inh, FEN1 inhibitor, WRN helicase inh)
CC1CCc2nc3ccc(S(=O)(=O)N4CCC(C(=O)NCc5ccccc5Cl)CC4)cc3c(C(=O)O)c2C1 (stereo not given)	POLB inh 40µM, POLI inh 50µM, POLH inh inconclusive, Pol kappa inh inconclusive
CO/N=C(/C(=O)NC1C(=O)N2C(C(=O)O)=C(COC(N)=O)CSC12)c1ccco1 (stereo not given)	Pol kappa inh 35µM (no result: POLB inh, POLI inh, POLH inh, FEN1 inhibitor, WRN helicase inh)
COc1ccc(-c2csc(Nc3ccc(S(=O)(=O)Nc4cc(OC)nc(OC)n4)cc3)n2)cc1	POLH inh 89.1µM, FEN1 inhibitor inconclusive
O=c1c2ccccc2oc2cc(OCc3cccc(F)c3)cc(O)c12	POLB inh 22.4µM, POLI inh inconclusive, Pol kappa inh inconclusive
COc1ccc(/C=N/NC(=O)c2ccco2)cc1COc1ccc(F)cc1	POLB inh inconclusive, POLI inh 79.4µM
Cc1ccc(CCNc2nc3c(S(=O)(=O)c4ccccc4)nnn3c3ccsc23)cc1	FEN1 inhibitor 89µM (no result: WRN helicase inh)
Cc1cc(NS(=O)(=O)c2ccc(NC(=O)c3cnc4sccn4c3=O)cc2)nc(C)n1	POLB inh inconclusive, POLI inh inconclusive, POLH inh 8.91µM, Pol kappa inh inconclusive
NS(=O)(=O)c1ccc(-c2ccc(C=C3C(=O)c4ccccc4C3=O)o2)cc1	POLI inh inconclusive

Screens: PubChem BioAssay, National Center for Advancing Translational Sciences (NCATS)
